From PubChem BioAssay AID1508602 (The Scripps Research Institute Molecular Screening Center, 2020) come the findings set out here.

Structures are written as SMILES. Several values for one entry are separate records, joined by “and”; a condition that tells them apart may be missing. Equal entries are not always repeated. The whole screen tested about 650,000 compounds, of which about 6,800 (1%) were called active. Cut-off read from the data, not from the text of the source: active = activation above about 4.9%; inactive = the rest. Many of the other results were omitted from the sample, so actives are more common in it than they were. Where a structure was tested more than once in an assay, its records may differ in their call.

For the assay, the target named is G-protein coupled receptor 151 (Homo sapiens) (UniProt Q8TDV0). The assay can be described thus: activators of human GPR151, primary screen, cell-based, PathHunter beta-arrestin, luminescence (AID 1508602).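 Note: 0% = median of compound wells and 100% = cells with positive control.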 As to conditions: PathHunter beta-arrestin GPR151 cells, at 11.2 µM, stronger effect = higher value.
Chain of G-protein coupled receptor 151 (Homo sapiens) (Q8TDV0 whole entry, looked up): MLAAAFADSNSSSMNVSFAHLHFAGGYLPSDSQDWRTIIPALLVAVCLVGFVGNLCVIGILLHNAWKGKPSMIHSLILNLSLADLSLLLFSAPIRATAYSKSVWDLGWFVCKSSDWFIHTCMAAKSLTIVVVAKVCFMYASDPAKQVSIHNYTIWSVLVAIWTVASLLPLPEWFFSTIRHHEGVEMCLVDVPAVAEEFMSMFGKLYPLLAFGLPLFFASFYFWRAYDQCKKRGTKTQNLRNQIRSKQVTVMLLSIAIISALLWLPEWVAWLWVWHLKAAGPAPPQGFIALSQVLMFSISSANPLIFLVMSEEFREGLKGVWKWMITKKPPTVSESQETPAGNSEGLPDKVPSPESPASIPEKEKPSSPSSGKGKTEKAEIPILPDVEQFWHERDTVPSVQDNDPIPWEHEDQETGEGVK
For `CO[C@@H]1COC(=O)[C@@H](C)COC(=O)[C@H](C)NC(=O)C/C=C/[C@H]1C`, the activation is 1.97% (inactive) and 5.04% (active). For `CCc1ccc2[nH]c3nc(SCC#N)nnc3c2c1`, the activation is -0.711% (inactive).

On to `CC1CCCCN1C(=O)c1cc2c(=O)n(C)c3ccccc3c2s1` (stereo not given), for which the activation was 5.42% (active). For the compound `Cc1cc(C)cc(NC(=O)NC2CCN(CC(=O)Nc3cccc(Cl)c3C)CC2)c1`, the activation was 0.14% (inactive).

Turning to `Cc1nnc(SCc2ccc(CSc3nnc(C)n3N)cc2)n1N`, the activation is -2.22% (inactive).

Regarding `CCc1ccc(NC(=O)CN2C(=O)CSC(C)C2=O)cc1` (stereo not given), the activation was -0.109% (inactive). Regarding `COc1ccccc1NC(=O)C1CC12CCN(Cc1cccc(OCCO)c1)CC2` (stereo not given), the activation is -0.488% (inactive). As to `CCN(CC)c1nc(NCc2ccccc2)nc(NCc2ccc3c(c2)OCO3)n1`, the activation is 0.801% (inactive). Take `CS(=O)(=O)N(CC(=O)Nc1ccc(F)cc1F)c1ccc(F)cc1`: the activation is 7.88% (active). Turning to `O=C(O)/C=C/c1ccccc1Cl`, the activation is 5.27% (active).

Turning to `CC1=NN(c2cccc(Cl)c2)C(=O)/C1=C/c1ccc(-c2ccc(F)cc2)o1`, the activation was 1.46% (inactive). In the case of `O=C(/C=C/c1ccccc1)c1ccccc1O`, the activation was 5.61% (active). Consider `Cc1ccc(NC(=O)Cn2cc(-c3ccccc3)c(N3CCOCC3)n2)c(C)c1`, for which the activation is 4.93% (active). The result for `CC1Cc2ccccc2N1S(=O)(=O)c1nnc(NC(=O)c2ccc(F)cc2)s1` (stereo not given) reads -0.611% (inactive). Take `COc1cccc(CC(=O)N2CCc3nc(COc4ccccc4)c4c(c3C2)CO[C@@H](C)C4)c1`: the activation is 4.35% (inactive). For `Cc1ccc(N2C(=O)CC(N3CCC(Cc4ccccc4)CC3)C2=O)cc1Cl` (stereo not given) the value was -0.328% (inactive); for `CC(=O)c1c(C)[nH]c(C(=O)Nc2cc(S(=O)(=O)N(C)C)ccc2C)c1C`, 0.871% (inactive). With `O=C(CCC1=NS(=O)(=O)c2ccccc2N1)N1CCN(c2ccccc2)CC1`, the activation was 0.684% (inactive). For `CCCCSC1=C(C#N)C(c2ccc(OC)cc2)C2=C(CC(C)(C)CC2=O)N1` (stereo not given) the value was 1.78% (inactive); for `COCC1CCN(C(=O)c2cc(COc3ccc4ncccc4c3)on2)C1` (stereo not given), 2.98% (inactive); for `COCCNc1nc2nonc2nc1N1CCCC1c1nccs1` (stereo not given), 1.38% (inactive). In the case of `CCOC(=O)c1c(NC(=O)COC(=O)C(C)c2c(F)c(F)cc(F)c2F)sc2c1CCCC2` (stereo not given), the activation is 1.7% (inactive). Take `CC(C)(C)c1ccc(S(=O)(=O)ON2C(=O)c3ccccc3C2=O)cc1`: the activation is 3.8% (inactive). The result for `CC(=O)COC(=O)CNC(=O)c1ccc(Cl)cc1` reads -1.71% (inactive). Take `CCOc1ccc(C(c2sc3nc(C)nn3c2O)N2CCCC2)cc1OC` (stereo not given): the activation is 0.827% (inactive). With `Cc1ccc2c(c1)N(CC(=O)N1CCC(C)CC1)C(=O)c1cccnc1O2`, the activation is 5.35% (active). Turning to `COc1cccc(C=O)c1OC(=O)c1ccc(Cl)c([N+](=O)[O-])c1`, the activation was 1.65% (inactive). Consider `CCOc1nn(CC)cc1-c1nnc(SCC(=O)NC)n1C`, for which the activation was 1.61% (inactive). In the case of `CC(C)n1c(Nc2ccc3ncccc3c2)nc2c(NC3CC3)ncnc21`, the activation is 7.49% (active).

Consider `O=C(NNC1=NCCCCC1)c1ccc([N+](=O)[O-])cc1`, for which the activation was 4.83% (inactive). Turning to `COc1ccc(NC(=S)N2CCN(S(=O)(=O)c3ccc(F)cc3)CC2)c(OC)c1`, the activation was 8.74% (active).

`CNC(=O)c1ccc(CN(c2ccc(C)c(C)c2)S(C)(=O)=O)cc1`: the activation is 0.29% (inactive). As for `CCOC(=O)C1=CN(C)C=C(C(=O)OCC)C1c1ccc(OC)cc1`, the activation is 5.01% (active). For `CC(C)(C)CC(C)(C)c1ccc(OCC(=O)NNC(=O)c2ccccc2Cl)cc1` the value was -0.581% (inactive).

In the case of `Cc1nn(-c2ccccc2)c(C)c1/C=N/n1c(=S)[nH]nc(C)c1=O`, the activation is -0.643% (inactive).

On to `Cc1ccc(S(=O)(=O)Oc2ccc(/C=C3\SC(N)=NC3=O)cc2)cc1`, for which the activation was -0.455% (inactive). For the compound `CCOCCCNC(=O)NC1CCN(c2nc3ccccc3s2)CC1`, the activation was 5.41% (active). As for `CCN(Cc1ccccc1)C(=O)Nc1ccc(-c2cn[nH]c2)cc1OCCN(C)C`, the activation was 0.0869% (inactive). `COc1ccc(C(=O)Nc2ccc(S(=O)(=O)NC(C)C)cc2)cc1`: the activation was 5.49% (active). The result for `Cc1ccc2c(CC(=O)N3CCc4ccccc4C3)cc(=O)oc2c1` reads -1.02% (inactive). Take `Cc1ccc(NC(=O)CSc2nnc3sc4ccccc4n23)cc1`: the activation was -0.639% (inactive). For `Cc1ccc(/C=C2/C(=O)NC(=O)N(c3ccccc3)C2=O)cc1[N+](=O)[O-]`, the activation is 7.87% (active).

As to `CCOc1ccc(C(=O)Nc2ccccc2I)cc1[N+](=O)[O-]`, the activation was 2.03% (inactive). For `CCC(=O)NC(c1nnc2n1CCN(Cc1ccc3cccnc3c1)CC2)C(C)C` (stereo not given) the value was 0.149% (inactive); for `CCCCNC(=O)C1CCC(=O)N1Cc1ccc(F)cc1` (stereo not given), 1.65% (inactive). For `Cc1ccc(C)c(NC(=O)CN(c2cccc(C)c2C)S(C)(=O)=O)c1` the value was 0.883% (inactive). `N=C1CCCN1CC(=O)c1ccccc1`: the activation was 0.114% (inactive). With `CCOC(=O)c1sc(=S)n(-c2ccc(Br)cc2)c1N`, the activation was -1.26% (inactive). For `CC(NC(=O)Nc1ccc(Br)cc1Br)(C(F)(F)F)C(F)(F)F`, the activation was -0.154% (inactive).

Consider `CCc1ccc(-n2c(C)c(C)n3c4c(=O)n(CC)c(=O)n(C)c4nc23)cc1`, for which the activation is 5.92% (active). Consider `Cc1ccc(-c2nnc(NCc3ccccc3)c3ccccc23)cc1S(=O)(=O)N1CCOCC1`, for which the activation is -0.185% (inactive). For `COc1cn2c(cc1=O)C(=O)N(CCNC(=O)c1cccc(F)c1)CC2` the value was 0.552% (inactive). `O=C1NCCN(Cc2ccc(F)c(F)c2)C1CC(=O)N1CCCC1` (stereo not given): the activation is -0.422% (inactive).

In the case of `COc1nc(Nc2ccccc2)nc(-c2ccc(C(=O)NC3CC3)cc2)n1`, the activation was 0.979% (inactive). In the case of `O=C(Cc1ccccc1)NCc1nnc2n1CCN(Cc1ccc(F)cc1)CC2`, the activation was -0.584% (inactive). In the case of `COc1ccc(NC(=O)c2cc(S(=O)(=O)N3CCCCC3)ccc2F)cc1`, the activation was -0.423% (inactive).

With `COc1ccc2c(c1)C(Cc1csc(C)n1)(c1ccc(F)cc1)C(=O)N2` (stereo not given), the activation was 0.748% (inactive).

On to `CCCn1c(=N)c(C(=O)NC2CCCCC2)cc2c(=O)n3cccc(C)c3nc21`, for which the activation was -0.974% (inactive).

Regarding `O=C(COc1ccc([N+](=O)[O-])cc1)Nc1cccc(Br)c1`, the activation is 0.574% (inactive). For `CC(C)(C)c1ccc(C2/C(=C(/O)c3ccccc3)C(=O)C(=O)N2c2ccc(OCC(=O)O)cc2)cc1` (stereo not given), the activation was -0.849% (inactive). With `COc1ccc(S(=O)(=O)N(C)CC(=O)Nc2cccc(C(F)(F)F)c2)cc1OC`, the activation is 1.26% (inactive). On to `COc1ccc(CCNC(=S)Nc2c(C)n(C)n(-c3ccccc3)c2=O)cc1OC`, for which the activation was 0.54% (inactive).

As to `COc1ccc(NC(=O)Cn2c(-c3ccc(OC)cc3)cn(-c3ccc(C)cc3)c2=O)cc1`, the activation was 7.86% (active).

Consider `O=C(CSc1nnnn1-c1ccc2c(c1)OCCO2)NNC(=O)c1ccco1`, for which the activation was 2.23% (inactive).

In the case of `O=C(CN1C(=O)S/C(=C\c2ccc(Cl)s2)C1=O)Nc1ccccc1F`, the activation was 7.92% (active). `Cc1ccc(C(=O)NCC(=O)OCC(=O)N(C(C)C)C(C)C)cc1C`: the activation was -0.906% (inactive). Take `COc1ccccc1NC(=O)c1sc2ncn(Cc3cccc(Br)c3)c(=O)c2c1C`: the activation is -1.06% (inactive). For `CCCCCCOC(=O)c1ccc(-c2ccc(-c3ccc(C(=O)OCCCCCC)cc3)cc2)cc1`, the activation is -1.7% (inactive). On to `N#C/C(=C/c1ccc(Br)o1)C(=O)NCCc1c[nH]c2ccccc12`, for which the activation was 0.189% (inactive). On to `O=C1NC2(CCN(CC(=O)N3CCCCC3)CC2)Nc2ccccc21`, for which the activation is -0.0006% (inactive). With `O=[N+]([O-])c1ccc(OCc2nnc(SCCN3CCOCC3)n2-c2ccccc2)cc1`, the activation was 0.574% (inactive). In the case of `CCOc1ccc(OCCOCCN2CC(C)OC(C)C2)cc1` (stereo not given), the activation was -1.18% (inactive). Consider `Cc1ccccc1-n1c(SCC#N)nc2c(sc(=S)n2-c2ccccc2C)c1=O`, for which the activation is -0.0279% (inactive). Consider `O=C(CN(c1cccc([N+](=O)[O-])c1)S(=O)(=O)c1ccccc1)N1CCOCC1`, for which the activation was 0.197% (inactive).

With `CCn1c(COc2ccccc2)nnc1Sc1ccc([N+](=O)[O-])cc1C=O`, the activation was 8.41% (active).

Take `Cc1ccc(N2C(=O)C3C4c5ccccc5C(CO)(c5ccccc54)C3C2=O)cc1` (stereo not given): the activation was -0.914% (inactive). Consider `CCOC(=O)c1c(NC(=O)c2nn3c(C(F)(F)F)cc(-c4ccc(OC)cc4)nc3c2Cl)sc2c1CCCC2`, for which the activation is 0.0805% (inactive). On to `CSc1nc(N)nc2nc[nH]c12`, for which the activation was 16.2% (active). The result for `O=C(O)c1cc(N=Cc2cccnc2)ccc1O` reads 0.982% (inactive). With `O=C(C1CCCN1S(=O)(=O)c1ccc(Cl)cc1)N1CCCc2ccccc21` (stereo not given), the activation is -1.26% (inactive). Consider `CC12c3ccccc3C(c3ccccc31)C1C(=O)N(c3ccc(C(=O)O)cc3)C(=O)C12` (stereo not given), for which the activation is -0.384% (inactive).

On to `COc1ccc(NC(=O)C2CC(=O)N(C3CCCCC3)C2)cc1` (stereo not given), for which the activation is 0.591% (inactive). Take `CCC(CC)NCc1cc(OC)c(OC)cc1Br`: the activation was 0.484% (inactive). With `O=C(Cc1csc(SCc2cccc(Cl)c2)n1)NC1CCCC1`, the activation is -0.537% (inactive).

`CSc1nnc2n(/N=C/c3ccc(F)cc3)cnn12`: the activation is -3.69% (inactive). For `CCN(CC)CCN1C(=O)C(=O)/C(=C(\O)c2ccc(Cl)cc2)C1c1ccc([N+](=O)[O-])cc1` (stereo not given) the value was -0.703% (inactive).

`CCN(CC)S(=O)(=O)c1ccc(NC(=O)c2ccc(F)cc2)cc1`: the activation was -0.476% (inactive). As to `COc1ccc(CC(=O)Nc2ccc(C(=O)Nc3ccccc3C(=O)O)cc2)cc1`, the activation is 1.57% (inactive). In the case of `Cc1ccc(/C(O)=C2\C(=O)C(=O)N(c3nnc(C)s3)C2c2cccc(Oc3ccccc3)c2)cc1` (stereo not given), the activation is 2.53% (inactive).

Turning to `O=C(COc1ccc(S(=O)(=O)NCCc2ccccc2)cc1)NC1CC1`, the activation was 5.83% (active). Consider `O=C(C(Cc1ccccc1)N1C(=O)C2C3c4ccccc4C(c4ccccc43)C2C1=O)N1CCOCC1` (stereo not given), for which the activation was 6.8% (active). As for `O=C(NC1CC1)c1ccc(-c2cccc(C(=O)NCc3ccccc3)n2)cc1`, the activation was -1.55% (inactive). For `Cc1cc(OCC(=O)NNC(=O)COc2ccc(Br)cc2Br)cc(C)c1Cl`, the activation is 0.12% (inactive). `O=C(N/N=C\C=C\c1ccccc1)c1ccccn1`: the activation is 8.89% (active). The result for `c1ccc(CN2CCC(Nc3nnnn3-c3ccccc3)CC2)cc1` reads 0.295% (inactive). For `CC(C)n1c(Nc2ccc3ncccc3c2)nc2c(N)ncnc21` the value was 0.875% (inactive); for `COc1ccc(N2CCN(C(CNS(=O)(=O)c3c(C)cc(C)cc3C)c3cccnc3)CC2)cc1` (stereo not given), 0.0567% (inactive).

Regarding `COC(Cn1c(=S)[nH]c2cc3ccccc3cc2c1=O)OC`, the activation was 0.597% (inactive). Take `COC(=O)c1c(OCc2cccnc2)cc(=O)n2c1CCN(C(C)CSC)CC2` (stereo not given): the activation was 0.107% (inactive). The result for `CC(C)Oc1ccc(C(=O)Nc2sc3c(c2C(N)=O)CCCC3)cc1` reads -0.378% (inactive).
